Screening results (PubChem BioAssay)
Pf growth 96h: Primary qHTS for delayed death inhibitors of the malarial parasite plastid, 96 hour incubation; actives 6.9% (n = 320,000); P. falciparum luciferase reporter growth, 96 h; Potency, µM (titrated, usually from 28.7 µM), for the others: at the highest dose activity change, negative = inhibition, usual class: inhibitors; further: potency means the concentration at half of the fitted maximal effect; on the % scale 0 is the no-effect control and ±100 the full control effect
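Infected RBCs, 2% Hct / 0.05% parasitemia final; luciferase-reporter P. falciparum; cpd 96 h, 37 C, 5% CO2; luciferase detection reagent; luminescence.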
Cycloheximide cs: Cycloheximide Counterscreen for Small Molecule Inhibitors of Shiga Toxin | cell reporter, cycloheximide protein synthesis inhibition counterscreen | actives 12% (n = 300,000) | max response, %; in the data active means max response mostly above about 13%, no sharp cut-off; inactive means mostly below about 14%; further: read at 38.3 µM for the half of the compounds with a filed dose; 0% is about no effect
Shiga toxin inh: A qHTS for Small Molecule Inhibitors of Shiga Toxin | AID 2315, 2010 | inhibition, % at 38.7 µM | actives 9.2% (n = 290,000) | Vero cells, Shiga toxin protein synthesis inhibition reporter; in the data active means inhibition mostly above about 28%, no sharp cut-off; inactive means mostly below about 43%; further: 0% is about no effect
Pf growth 48h: Primary qHTS for delayed death inhibitors of the malarial parasite plastid, 48 hour incubation; P. falciparum luciferase growth in erythrocytes, 48 h; Potency, µM (doses to about 28.7 µM), for inactives: top-dose activity change, negative = inhibition, actives largely listed as inhibitors; actives 5.9% (n = 310,000); AID 504832, 2011; further: potency means the concentration at half of the fitted maximal effect; on the % scale 0 is the no-effect control and ±100 the full control effect
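Parasite viability was followed by luminescence of a genomically integrated firefly luciferase. Cultures held 0.1% parasitemia at 2% hematocrit (final), incubated under 5% CO2 at 37 C.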
AMA1-RON2 inh: qHTS for Inhibitors of AMA1-RON; Towards Development of Antimalarial Drug Lead: Primary Screen; Plasmodium falciparum AMA1 (3D7) - RON2 peptide interaction; AlphaScreen AMA1-biotinylated RON2 peptide binding; Potency, µM (doses to about 58.2 µM), for the others: at the top dose activity change, negative = inhibition, hits mostly inhibitors; actives 0.2% (n = 360,000);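 further: potency means the concentration at half of the fitted maximal effect; 0% = vehicle wells and -100% = peptide control; nearly all actives have a fitted effect of over 45% in size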
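AMA1 (3D7) with his tag at 25 nM final met compounds first, then biotinylated RON2 peptide at 25 nM; detection used donor plus acceptor beads, 10 µg/mL apiece, read by AlphaScreen after 30 min at room temperature.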
HCV inhibitor: qHTS Assay for Inhibitors of Hepatitis C Virus (HCV) | actives 3.4% (n = 340,000) | Potency, µM (top dose mostly 41.8 µM), for the others: at the top dose activity change, negative = inhibition, most hits filed as inhibitors | Huh7.5.1 HCVcc-Cre infection, luciferase reporter, 44 h; further: potency means the concentration at half of the fitted maximal effect; on the % scale 0 is the no-effect control and ±100 the full control effect
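A cell-based infection assay in which seeded cells (1,000 per well) receive test compound after 4 h, are inoculated with HCVcc-Cre at approximately 0.5 moi, and are incubated 44 h before luminescence detection.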
* = called active by the depositor; ? = inconclusive; . = not tested or not shown; [ ] = dose if it differs, or a comment. The list is not random: actives were taken first. Their share in the collection is about 21%. Unless noted, the call rests on the fitted dose curve; in most records, active means well fitted curve in the direction sought with a large enough effect; inconclusive means small, poorly fitted or top-dose-only effect, or another doubt; inactive means no such curve, though single readings can be large; an effect the other way counts as inactive or inconclusive.

SMILES | Pf growth 96h | Cycloheximide cs | Shiga toxin inh | Pf growth 48h | AMA1-RON2 inh | HCV inhibitor
COc1ccc(Cl)cc1NS(=O)(=O)c1cccc(C(=O)NCCCN2CCOCC2)c1 | . | . | . | . | 0.3% | .
Cc1cccc(NC(=O)N2CCCCCC2)c1 | ? | 38.0* | 55.9* | 46.7% | 11.3% | 22.1%
COc1ccc(N(Cc2ccccc2)S(=O)(=O)c2cc(C(=O)O)ccc2Cl)cc1 | ? | 3.6 | 26.3 | 26.9% | 0.0% | -1.0%
O=C(Cc1ccc(Cl)cc1)Nc1ccc(NC(=O)c2cccs2)cc1 | ? | -5.2 | -3.9 | 2.0% | -2.4% | -4.6%
O=C(N/N=C\C=C\c1ccco1)C1COc2ccccc2O1 (centres undefined) | -1.0% | 6.3 | -11.9 | -7.0% | 49.2% | 17.9%
Cc1cc(C)nc(SCc2nnc(SCC#N)n2-c2cccc(Cl)c2)n1 | ? | 10.9 | -12.0 | 7.38µM* | 1.9% | ?
CC1Cc2cc(S(=O)(=O)N3CCCCC3C)ccc2N1C(=O)C1CCC1 (centres undefined) | 10.4µM* | 2.0 | -4.2 | ? | 0.0% | ?
Cc1ccc(C(=O)COC(=O)c2ccco2)cc1C | 25.5% | 49.3* | 88.4* | 5.9% | -7.0% | 7.0%
CC(Cc1ccccc1)NCc1ccccc1O (centres undefined) | ? | -2.5 | 19.5 | ? | 13.4% | 5.8%
CNc1ccc2oc(C[C@H]3O[C@@]4(CC[C@H]3C)O[C@H]([C@H](C)C(=O)c3ccc[nH]3)[C@H](C)C[C@H]4C)nc2c1C(=O)O | 0.415µM* | -4.6 | -2.7 | 0.928µM* | 80.4% | 2.24µM*
Cc1c(Cc2ccccc2)sc(NC(=O)c2ccco2)c1C(N)=O | 3.1% | 6.7 | 39.8 | 7.8% | 3.3% | ?
CN1C(=O)/C(=C/c2ccccc2Cl)Sc2ccc(C(=O)N3CCCC3)cc21 | 40.5% | 22.4* | 3.3 | ? | -11.5% | ?
COc1ccc2sc(NC(=O)CC(C)C)nc2c1 | ? | 39.1* | 94.0* | 47.8% | -3.6% | -14.2%
Cc1nn(CCCC(=O)Nc2cc(Oc3ccc(F)cc3)cc([N+](=O)[O-])c2)c(C)c1[N+](=O)[O-] | ? | 12.6 | 7.1 | 3.6% | -24.3% | ?
O=C(COC(=O)/C=C/c1ccc([N+](=O)[O-])cc1)NCC1CCCCC1 | . | . | . | . | -0.7%[11.6 µM] | 17.8%
CC(C)NC(=O)Nc1cccc2c1O[C@H](CN(C)C(=O)NC1CCCCC1)[C@@H](C)CN([C@H](C)CO)C2=O | . | . | . | . | 25.0% | 30.0%
O=C(NNC(=S)NC1CCCCC1)c1ccc(Cl)s1 | 2.0% | 21.0* | 38.9 | 64.9% | 47.0% | -0.9%
COc1ccc(OC)c(NC(=O)c2nc3ccccc3s2)c1 | 36.8% | 31.4* | 44.3 | 67.6% | 1.4% | ?
COc1ccc(CN2CCC(=O)N([C@H](CO)c3ccccc3)CC2)cc1 | ? | -2.9 | 19.2 | 16.1% | 6.9% | -7.7%
O=C1CCC(C(=O)OCC(=O)Nc2cc(Cl)ccc2F)=NN1 | . | . | . | . | 11.2% | 7.0%
COC(=O)[C@@H]1C[C@@H]2CC[C@@H](O)C[C@@H]2N1Cc1ccccc1OS(=O)(=O)c1ccc(C)cc1 | ? | -3.3 | -7.6 | 10.4µM* | -6.5% | -0.7%
CC(C)(C)c1cc(Cl)ccc1OCCn1ccnc1 | ? | 1.4 | -13.0 | 5.86µM* | ? | -10.1%
C#CCOCCOCCOCCNc1nc(N2CCOCC2)nc(N2CCN(C(=O)Cn3cc(CCCCN)nn3)CC2)n1 | . | . | . | . | -6.5% | 8.9%
O=C(NCC(c1ccco1)N1CCCCC1)c1ccc(COc2ccccc2)cc1 (centres undefined) | 2.94µM* | . | . | ? | -0.4% | 12.6µM*
COc1cccc(-c2nc(NC3CCCC3)c3ccccc3n2)c1O | 9.28µM* | -0.5 | 6.5 | . | -8.5% | 2.82µM*
Cc1nc2ccc(NC(=O)c3ccc(Cl)c([N+](=O)[O-])c3)cc2s1 | 38.3% | 0.9 | 20.1 | 17.8% | -1.4% | -20.1%
OCc1ccc(-c2cccc3nccn23)cc1 | . | . | . | . | 0.3% | .
CC(=O)Nc1nnc(SCC(=O)c2ccc(F)cc2)s1 | -11.4% | 11.9 | 71.3 | 10.6% | 0.0% | 3.4%
Nc1cccc(NC(=O)c2cccs2)c1 | 25.1% | 14.6* | 20.3 | 17.0% | -14.5% | -16.0%
